Test results: PubChem BioAssay AID1159580 (chemical genetic matrix, 2015)
About 2,000 (36%) of roughly 5,500 compounds were called active. Roughly 18% stayed inconclusive and do not appear here. No stated cut-off is given here; in the data, active means normalized growth mostly below about 0.91 (no sharp cut-off); inconclusive means no clear call, values can overlap the other calls; inactive means mostly above about 0.92. The list shows a part of the results.

Experiment: chemical genetic growth profiling, strain panel (AID 1159580);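 further: tested at 20 µM; growth read once vehicle control cultures reached saturation at 30 °C; 1 = growth at the plate median or of vehicle wells; lower values mean less growth of the strain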
Conditions: growth OD

Measured: normalized growth

CC1[C@H](C)OC(=O)CC(O)CC(O)CC(O)CCC(O)C(O)C[C@]2(O)CC(O)C(C(=O)O)C(CC(OC3O[C@H](C)[C@@H](O)[C@H](N)[C@@H]3O)/C=C/C=C/C=C/C=C/CC/C=C/C=C/[C@H](C)[C@H]1O)O2 (stereo partly specified)
active: S. cerevisiae deletion strains, locus YKL009W, strain mrt4, active compounds read low 0.0887 | S. cerevisiae deletion strains, locus YKL068W, active compounds read low 0.0555 | S. cerevisiae deletion strains, locus YKL085W, strain MDH1 (second series), active compounds read low 0.0538 | S. cerevisiae deletion strains, locus YKL085W, strain MDH1, active compounds read low 0.0538 | S. cerevisiae deletion strains, locus YKL190W, strain CNB1, active compounds read low 0.193 | S. cerevisiae deletion strains, locus YKR001C, strain vps1, active compounds read low 0.0857 | S. cerevisiae deletion strains, locus YKR026C, strain gcn3, active compounds read low 0.0734 | S. cerevisiae deletion strains, locus YLL001W, strain dnm1, active compounds read low 0.759 | S. cerevisiae deletion strains, locus YLL026W, active compounds read low 0.446 | S. cerevisiae deletion strains, locus YLL041C, strain sdh2, active compounds read low 0.913 | S. cerevisiae deletion strains, locus YLR027C, strain aat2, active compounds read low 0.633 | S. cerevisiae deletion strains, locus YLR039C, strain RIC1, active compounds read low 0.0871 | S. cerevisiae deletion strains, locus YLR058C, strain SHM2, active compounds read low 0.374 | S. cerevisiae deletion strains, locus YLR102C, strain apc9, active compounds read low 0.283 | S. cerevisiae deletion strains, locus YLR113W, strain HOG1, active compounds read low 0.124 | S. cerevisiae deletion strains, locus YLR221C, strain rsa3, active compounds read low 0.36 | S. cerevisiae deletion strains, locus YLR258W, strain gsy2, active compounds read low 0.857 | S. cerevisiae deletion strains, locus YLR262C, strain YPT6 (second series), active compounds read low 0.799 | S. cerevisiae deletion strains, locus YLR262C, strain YPT6, active compounds read low 0.0948 | S. cerevisiae deletion strains, locus YLR268W, strain sec22, active compounds read low 0.119 | S. cerevisiae deletion strains, locus YLR330W, strain CHS5, active compounds read low 0.176 | S. cerevisiae deletion strains, locus YLR342W, strain FKS1 (second series), active compounds read low 0.126 | S. cerevisiae deletion strains, locus YLR342W, strain FKS1, active compounds read low 0.376 | S. cerevisiae deletion strains, locus YLR357W, strain rsc2, active compounds read low 0.123 | S. cerevisiae deletion strains, locus YLR370C, strain arc18, active compounds read low 0.0729 | S. cerevisiae deletion strains, locus YLR371W, strain rom2, active compounds read low 0.112 | S. cerevisiae deletion strains, locus YLR384C, strain iki3, active compounds read low 0.907 | S. cerevisiae deletion strains, locus YLR418C, strain cdc73, active compounds read low 0.202 | S. cerevisiae deletion strains, locus YML016C, strain PPZ1, active compounds read low 0.841 | S. cerevisiae deletion strains, locus YML032C, strain rad52, active compounds read low 0.333 | S. cerevisiae deletion strains, locus YML120C, strain ndi1, active compounds read low 0.0634 | S. cerevisiae deletion strains, locus YML124C, strain tub3, active compounds read low 0.103 | S. cerevisiae deletion strains, locus YMR058W, strain fet3, active compounds read low 0.318 | S. cerevisiae deletion strains, locus YMR078C, strain ctf18, active compounds read low 0.612 | S. cerevisiae deletion strains, locus YMR125W, strain sto1, active compounds read low 0.112 | S. cerevisiae deletion strains, locus YMR129W, active compounds read low 0.0795 | S. cerevisiae deletion strains, locus YMR223W, strain ubp8, active compounds read low 0.0876 | S. cerevisiae deletion strains, locus YMR231W, strain pep5, active compounds read low 0.839 | S. cerevisiae deletion strains, locus YMR263W, strain SAP30, active compounds read low 0.0585 | S. cerevisiae deletion strains, locus YMR307W, strain GAS1, active compounds read low 0.103 | S. cerevisiae deletion strains, locus YNL067W, strain RPL9B, active compounds read low 0.0572 | S. cerevisiae deletion strains, locus YNL071W, strain lat1, active compounds read low 0.885 | S. cerevisiae deletion strains, locus YNL128W, strain TEP1, active compounds read low 0.0617 | S. cerevisiae deletion strains, locus YNL153C, strain GIM3, active compounds read low 0.0492 | S. cerevisiae deletion strains, locus YNL183C, strain NPR1, active compounds read low 0.00104 | S. cerevisiae deletion strains, locus YNL209W, strain ssb2, active compounds read low 0.816 | S. cerevisiae deletion strains, locus YNL233W, strain BNI4, active compounds read low 0.135 | S. cerevisiae deletion strains, locus YNL248C, strain rpa49, active compounds read low 0.104 | S. cerevisiae deletion strains, locus YNL250W, strain rad50, active compounds read low 0.0643 | S. cerevisiae deletion strains, locus YNL271C, strain bni1, active compounds read low 0.0657 | S. cerevisiae deletion strains, locus YNL298W, strain CLA4, active compounds read low 0.0613 | S. cerevisiae deletion strains, locus YNL307C, strain MCK1, active compounds read low 0.0855 | S. cerevisiae deletion strains, locus YNL322C, strain KRE1 (second series), active compounds read low 0.695 | S. cerevisiae deletion strains, locus YNL322C, strain KRE1, active compounds read low 0.0469 | S. cerevisiae deletion strains, locus YNR052C, strain pop2, active compounds read low 0.0638 | S. cerevisiae deletion strains, locus YOL006C, strain TOP1, active compounds read low 0.276 | S. cerevisiae deletion strains, locus YOL147C, strain pex11, active compounds read low 0.111 | S. cerevisiae deletion strains, locus YOR001W, strain rrp6, active compounds read low 0.102 | S. cerevisiae deletion strains, locus YOR061W, strain CKA2, active compounds read low 0.41 | S. cerevisiae deletion strains, locus YOR069W, strain VPS5, active compounds read low 0.156 | S. cerevisiae deletion strains, locus YOR080W, strain dia2, active compounds read low 0.826 | S. cerevisiae deletion strains, locus YOR083W, strain WHI5, active compounds read low 0.798 | S. cerevisiae deletion strains, locus YOR106W, strain vam3, active compounds read low 0.284 | S. cerevisiae deletion strains, locus YOR136W, strain idh2, active compounds read low 0.221 | S. cerevisiae deletion strains, locus YOR144C, strain elg1, active compounds read low 0.123 | S. cerevisiae deletion strains, locus YOR184W, strain ser1, active compounds read low 0.0785 | S. cerevisiae deletion strains, locus YOR231W, strain MKK1, active compounds read low 0.105 | S. cerevisiae deletion strains, locus YOR265W, strain rbl2, active compounds read low 0.887 | S. cerevisiae deletion strains, locus YOR316C, strain cot1, active compounds read low 0.236 | S. cerevisiae deletion strains, locus YPL051W, strain arl3, active compounds read low 0.885 | S. cerevisiae deletion strains, locus YPL055C, strain LGE1, active compounds read low 0.0909 | S. cerevisiae deletion strains, locus YPL078C, strain atp4, active compounds read low 0.757 | S. cerevisiae deletion strains, locus YPL106C, strain sse1, active compounds read low 0.229 | S. cerevisiae deletion strains, locus YPL241C, strain CIN2, active compounds read low 0.182 | S. cerevisiae deletion strains, locus YPL256C, strain CLN2, active compounds read low 0.116 | S. cerevisiae deletion strains, locus YPR119W, strain clb2, active compounds read low 0.271 | S. cerevisiae deletion strains, locus YPR141C, strain kar3, active compounds read low 0.0655 | S. cerevisiae deletion strains, locus YPR163C, strain tif3, active compounds read low 0.152 | S. cerevisiae deletion strains, locus YPR167C, strain met16, active compounds read low 0.0932 | S. cerevisiae deletion strains, strain wtn01, active compounds read low 0.0877 | S. cerevisiae strains, strain wild type, active compounds read low 0.0547
inactive: S. cerevisiae deletion strains, locus YKL160W, strain elf1, active compounds read low 0.952 | S. cerevisiae deletion strains, locus YKR091W, strain srl3, active compounds read low 0.986 | S. cerevisiae deletion strains, locus YLR320W, strain mms22, active compounds read low 1 | S. cerevisiae deletion strains, locus YMR205C, strain PFK2, active compounds read low 0.916 | S. cerevisiae deletion strains, locus YNR049C, strain mso1, active compounds read low 0.951 | S. cerevisiae deletion strains, locus YOL012C, strain htz1 0.206 | S. cerevisiae deletion strains, locus YOR070C, strain gyp1, active compounds read low 0.95 | S. cerevisiae deletion strains, locus YOR270C, strain vph1, active compounds read low 0.837 | S. cerevisiae deletion strains, locus YOR290C, strain snf2, active compounds read low 1.01 | S. cerevisiae deletion strains, locus YPL240C, strain hsp82, active compounds read low 0.943
